In the OligoGym collection one finds sensor-assay potency score (higher = more potent) data, which are given here for 36 sequences.
Note: reference of the scale not given here.

The first assay has as its target YIPF6. The assay can be described thus: pooled miR-30 sensor sort-seq; sequence = guide strand. The following applies: shRNA.
The sequence TTACAGGTCCTGGATCAGCCAA returned a sensor-assay potency score (higher = more potent) of -1.45. With TCTCTTTGCAGCATTAATGCGA, the sensor-assay potency score (higher = more potent) is -0.247. TTTAGATCACGCATGATGGTAT returned a sensor-assay potency score (higher = more potent) of 0.00293. In turn, TAAACAGCTAGGGCTCTGCGGT returned a sensor-assay potency score (higher = more potent) of -0.877. Same read-out and setting: in the case of TATCTGCAGAGTCTCTTTGCAG it was -1.39; in that of TTTCACTATCTGCAGAGTCTCT, -0.747.

Take TTGAGGGTGATGGTAACTGCAC: the sensor-assay potency score (higher = more potent) is -0.917.

Sequence TTGTGAGATGGATATATCTGAA returned a sensor-assay potency score (higher = more potent) of -0.839. TTTGAGTTGAGGGTGATGGTAA gave a sensor-assay potency score (higher = more potent) of -0.386.

As to TCACTATCTGCAGAGTCTCTTT, the sensor-assay potency score (higher = more potent) was -0.696. TAGGAATGGTGATTTCTCCTTC showed a sensor-assay potency score (higher = more potent) of 0.33.

TTTTAGATCACGCATGATGGTA gave a sensor-assay potency score (higher = more potent) of -0.619.

The target of the next assay is YJEFN3. The description is as above. The following applies: shRNA.
As for ATGTCCATCTTCTCGCACTGGG, the sensor-assay potency score (higher = more potent) is -1.01. The same measure, in the same setting: in the case of TCCATCTTCTCGCACTGGGTGG it was -1.52; in that of TCATCGGGCACGAACCTGCCGG, -1.06; in that of ATGACCGCACAGCTCCACGAGC, -1.82.

In turn, AATCGCTGCCGGTCTCTGCGTC yielded a sensor-assay potency score (higher = more potent) of -0.877.

Consider TTCGTTAATGAGCTGCACCTCA, for which the sensor-assay potency score (higher = more potent) is -0.35. ATGGACAGCAGCTTGAGCGTGG showed a sensor-assay potency score (higher = more potent) of 0.0409.

Sequence TAGCATGACCGCACAGCTCCAC displayed a sensor-assay potency score (higher = more potent) of -0.593.

Turning to TTAATGAGCTGCACCTCAGTGG, the sensor-assay potency score (higher = more potent) was 0.0127.

On to TTGAGCGTGGCCAGCGCGCGGG, for which the sensor-assay potency score (higher = more potent) is -0.949.

The sequence TGTCCATCTTCTCGCACTGGGT returned a sensor-assay potency score (higher = more potent) of -1.09. The sequence ATAGGCTTCGTTAATGAGCTGC displayed a sensor-assay potency score (higher = more potent) of 0.277.

The next assay addresses YPEL3. The assay is described as above. The following applies: shRNA.
TTGTACTTCTGGCTGCTCTCAA displayed a sensor-assay potency score (higher = more potent) of 0.24. In turn, TTCAATGATGTACTTCCCCTCT returned a sensor-assay potency score (higher = more potent) of -0.135. For TTGGAGATGAGGTCGTCGTGGT, the sensor-assay potency score (higher = more potent) stood at 0.122.

Consider ATATACAGGAGCTAGATCCGTC, for which the sensor-assay potency score (higher = more potent) is 0.357.

With TTGAGTTCAATGATGTACTTCC, the sensor-assay potency score (higher = more potent) is 0.797. Take TTTGAAATCCGCACCATGGCGG: the sensor-assay potency score (higher = more potent) is -0.368. In the case of TTCTCGCAGTGGATGTCGGCGA, the sensor-assay potency score (higher = more potent) is -0.367.

Regarding TCTTGCAGTTCTCGCAGTGGAT, the sensor-assay potency score (higher = more potent) is -1.02.

In the case of TATACCTCCGGTGACAATCATC, the sensor-assay potency score (higher = more potent) is -1.49. Still for that read-out and setting: in the case of TTCCCCTCTTTGTACTTCTGGC it was -0.928; in that of ACAATCATCCAAGTAGGCCTGA, 0.225.

Sequence TTATGTACAAACGCTACAGAAC had a sensor-assay potency score (higher = more potent) of -1.18.
